Test results as given in PubChem BioAssay (NCATS).
Records with an inconclusive call do not appear. Calls of active or inactive are those of the source. The call rests on the fitted dose curve.

molecular target: Retinoic acid receptor RXR-alpha (Homo sapiens) (UniProt P19793); test: qHTS assay for small molecule agonists of retinoid X receptor alpha signaling (AID 588544); details: HEK293T RXRa-UAS-bla, beta-lactamase reporter, 18 h; series mostly up to 76.7 µM; activation: at the top concentration
From the text: NIH Chemical Genomics Center [NCGC] U.S. Environmental Protection Agency [EPA] National Institutes of Environmental Health Sciences [NIEHS] National Toxicology Program [NTP] NCGC Assay Overview The Retinoid X receptor (RXR), a nuclear hormone receptor is expressed in liver, spleen, placenta, epidermis, central nervous system. These receptors are able to form homo and heterodimers with other nuclear receptors and due to this heterodimerizing ability, RXR functions as master regulators producing diverse physiological effects. Three subtypes of RXR exist; alpha, beta and gamma. Retinoid X receptor alpha (RXR-alpha) has potential roles in metabolic signaling pathways, skin alopecia, dermal cysts, cardiac development, insulin sensitization etc. Therefore screening environmental chemicals on RXR-alpha signaling can be used for the studies focused on such therapeutic applications.
NCGC Assay Protocol Summary Using a beta-lactamase reporter-gene under control of Retinoid X receptor--alpha (RXR-alpha) response element, a cell-based assay [GeneBLAzer (RXR-alpha -UAS-bla assay developed by Invitrogen] was used to measure RXR-alpha ligands signaling. GeneBLAzer RXR-alpha -UAS-bla HEK293T cells were used with assay medium containing 2% charcoal-stripped FBS. The assay was performed in clear bottom black Greiner 1536-well plates. 9-cis-retinoic acid was used in the screen as the positive control. Library compounds were measured for their ability to stimulate the reporter gene activity. Compounds were screened in a titration series in 1536-well format. The fluorescence intensity (405 nm excitation, 460/530 nm emission) was measured using an EnVision plate reader. Data was normalized relative to 9-cis-retinoic acid control (500 nM, 100%), and DMSO only wells (basal, 0%). Concentration-response titration points for each compound were fitted to the Hill equation yielding concentrations of half-maximal stimulation (EC50) and maximal response (efficacy) values. qHTS protocol for RXR-alpha beta-lactamase assay in agonist mode [Step] [Parameter] [Value] [Description] 1. Reagent; 6 uL; 2500 cells/well 2. Incubation; 37 C for 4 hrs 3. Compounds; 23 nL; 0.59 nM to 92 uM 4. Controls (9-cis-retinoic acid); 23 nL, - One column with dose response, start 38 uM, 1:3 dilutions in duplicates - Final concentrations of 500 nM and 50 nM in two columns 5. Incubation; 37 C for 18 hrs 6. Detection reagent; 1 uL of CCF4-dye 7. Incubation; RT for 2 hrs 8. Detection; Fluorescence; Envision plate reader

Sequence of Retinoic acid receptor RXR-alpha (Homo sapiens) (P19793 whole entry, looked up): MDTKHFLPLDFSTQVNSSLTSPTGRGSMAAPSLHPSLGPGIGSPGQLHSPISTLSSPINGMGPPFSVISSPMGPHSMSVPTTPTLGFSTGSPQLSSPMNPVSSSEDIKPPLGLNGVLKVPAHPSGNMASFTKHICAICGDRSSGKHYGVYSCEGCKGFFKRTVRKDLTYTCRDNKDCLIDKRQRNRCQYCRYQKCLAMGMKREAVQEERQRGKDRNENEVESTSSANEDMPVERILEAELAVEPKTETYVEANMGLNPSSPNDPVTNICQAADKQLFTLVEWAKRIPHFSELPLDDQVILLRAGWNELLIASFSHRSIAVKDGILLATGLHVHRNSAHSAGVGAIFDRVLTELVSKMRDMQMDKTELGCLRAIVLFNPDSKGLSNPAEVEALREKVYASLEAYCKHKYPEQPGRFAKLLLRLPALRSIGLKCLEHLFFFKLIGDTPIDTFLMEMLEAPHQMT

Structure (SMILES)	activation	outcome
CO[C@@H]1[C@H](OC(=O)/C=C/C=C/C=C/C=C/C(=O)O)CC[C@]2(CO2)[C@H]1[C@@]1(C)O[C@@H]1CC=C(C)C	5.95% (inactive)	
OC[C@H]1O[C@@](CO)(O[C@H]2O[C@H](CO)[C@@H](O)[C@H](O)[C@H]2O)[C@@H](O)[C@@H]1O	4.55% (inactive)	
COC(=O)c1ccccc1O		inactive
O=P(O)(O)O	5.79% (inactive)	
OCl	13.6% (inactive)	
CCCCO		inactive
CCCCCCCCCCCCCCCCCC(=O)OC[C@@H](O)[C@H]1OC[C@H](O)[C@H]1O	16.4% (inactive)	
[O-][N+](=Nc1ccccc1)c1ccccc1	1.5% (inactive)	
C=C(C)C1CC=C(C)CC1 (stereo not given)	-13.3% (inactive)	
OCCOCCOCCO		inactive
OCC(O)CO		inactive
Nc1ccc(N=Nc2ccccc2)c(N)n1	-9.04% (inactive)	
Cc1ccc(S(=O)(=O)NCl)cc1	1.74% (inactive)	
Nc1nccs1	12.3% (inactive)	
NCCN	5.37% (inactive)	
OCc1ccccc1	2.11% (inactive)	
C/C=C/C=C/C(=O)O	6.69% (inactive)	
CO	3.8% (inactive)	
Cc1ccc(S(=O)(=O)O)cc1C	6.82% (inactive)	
CO/N=C(/C(=O)N[C@@H]1C(=O)N2C(C(=O)O)=C(COC(N)=O)CS[C@H]12)c1ccco1	3.21% (inactive)	

Structure (SMILES)	activation	outcome
CN(CCO)CC(O)Cn1cnc2c1c(=O)n(C)c(=O)n2C (stereo not given) (tested in a mixture with another compound)	3.15% (inactive)	
OC[C@H]1O[C@@H]2O[C@H]3[C@H](O)[C@@H](O)[C@@H](O[C@H]4[C@H](O)[C@@H](O)[C@@H](O[C@H]5[C@H](O)[C@@H](O)[C@@H](O[C@H]6[C@H](O)[C@@H](O)[C@@H](O[C@H]7[C@H](O)[C@@H](O)[C@@H](O[C@H]1[C@H](O)[C@H]2O)O[C@@H]7CO)O[C@@H]6CO)O[C@@H]5CO)O[C@@H]4CO)O[C@@H]3CO		inactive
CCCCC	5.23% (inactive)	
CC1=CC(=O)NS(=O)(=O)O1	0.589% (inactive)	
OB(O)O		inactive
CCCCC(CC)COS(=O)(=O)O (stereo not given)	13.5% (inactive)	
CC(C)[C@@H]1CC[C@@H](C)C[C@H]1O	-2.07% (inactive)	
C[C@H](CCC(=O)O)[C@H]1CC[C@H]2[C@@H]3[C@H](O)C[C@@H]4C[C@H](O)CC[C@]4(C)[C@H]3C[C@H](O)[C@]12C	-1.23% (inactive)	
ClC(Cl)Cl	4.92% (inactive)	
C=CC(C)(O)CC/C=C(\C)CCC=C(C)C (stereo not given)	-9.89% (inactive)	
CC(C)(C)CC(C)(C)c1ccc(OCCO)cc1	-13.6% (inactive)	
N[C@@H](Cc1cc(I)c(Oc2ccc(O)c(I)c2)c(I)c1)C(=O)O	-4.31% (inactive)	
NC(N)=O	8.26% (inactive)	
CCOC(C)OCC	8.42% (inactive)	
CC1=CCC2CC1C2(C)C (stereo not given)	0.615% (inactive)	
Nc1ncnc2c1ncn2[C@H]1CC[C@@H](CO)O1		inactive
Cc1ncc[nH]1	-1.35% (inactive)	
CC(C)O	15.2% (inactive)	
c1ccc2ccccc2c1		inactive
O.O.O.O.O.O.O.O=S(=O)([O-])[O-].[Co+2]	0.995% (inactive)	
